# Where a chain is given by its changes, count along the chain named. The full ranking holds about 5,800 sequences; the median of “enrichment r” is about 0.54, and the highest 2% start at about 16. Shown is part of a subset that was picked to be rich in the highest values.
# B1: chr9:72354534:72354635:-|3pUTR|ENSG00000107372|msi1|FALSE|unique (ssRNA)
# RNA: GGGAGUUCUACAGUCCGACGAUCGUCCUAGUUUUUACUUUUAUUCUUAAAGCAUUCAGUUUUGCUUUCAAUUUUAUGUACCUUAGUUCUGAGUUAGACCUGCAGAUGUGUACAGAUAGUUCAUAUUUAUGUAUUGCACAUAAUCAACAGAGGAUUGAGCAUCA
# B2: chr10:95311796:95311897:-|3pUTR|ENSG00000095637|unk|FALSE|unique (ssRNA)
# RNA: GGGAGUUCUACAGUCCGACGAUCCAGACAUAGAUUUUUCUGUUCAUUUAUUUUUCUUCAUUGCAGUGGAUUGAUUUGAUAAAUAGAUGUGUUGAAUUACUACAUUUGCUGUACAUAUUAUUUAAUAAACUUUAUUCAGAAUUGCAACAGAGGAUUGAGCAUCA
# B3: chr9:72354534:72354635:-|3pUTR|ENSG00000107372|msi1|total|mutant (ssRNA)
# RNA: B1 RNA with U28C, A29C, U83C, A84C, U94C, A95C, U116C, A117C
# B4: ENSG00000070961:be:win_5651|3pUTR|ENSG00000070961|bound_else_gene|NA|bound_elsewhere_windowed (ssRNA)
# RNA: GGGAGUUCUACAGUCCGACGAUCGUUUCUAGUCUUGGUUUUGCCAUUAAUGUGCUGCAUGAUCUUGGGAAAAUCAUUUACCCUAAAUAAGGGUGGUGGACUAUCUUGAAGAACCCUUUCAACUCUAAAAAUUGACCCUAUCAACAACAGAGGAUUGAGCAUCA
# B5: chr19:14119889:14120036:-|3pUTR|ENSG00000105011|msi1|total|mutant (ssRNA)
# RNA: GGGAGUUCUACAGUCCGACGAUCAGCAGACCCACUCCAGCUUUCUGGUGUCACAGGCGGGAAUGUCCGUCCGCCGGCCGACUCCGAUCCCAUUUCUGUCCUGCUCCCAGGAAGAUUCUCCGGUCCUCUUCAAUCCAGCAGCCCCAACAGAGGAUUGAGCAUCA
# B6: ENSG00000165672:stop:overlap|stop_codon|ENSG00000165672|stop_codon|NA|stop_codon (ssRNA)
# RNA: GGGAGUUCUACAGUCCGACGAUCCUCCUACGAUCAAGCCAAGUCCAGCUGCUUCCAAAGAGUACUUUCAGAAGGUAAAUCAGUAGAUCACCCAUGUGUAUCUGCACCUUCUCAACUGAGAGAAGAACCACAGUUGAAACCUGCCAACAGAGGAUUGAGCAUCA
# B7: ENSG00000198589:be:win_3651|CDS|ENSG00000198589|bound_else_gene|NA|bound_elsewhere_windowed (ssRNA)
# RNA: GGGAGUUCUACAGUCCGACGAUCCCUCACUAGAGAAACCAAAUUAAUUAAUGAUUGUCAUGGUAGUGUCUCUGAGGCUUCUUCUGAGCAAAAGAUUGCGAAGUUGGAUGUUUCCAAUGUUGCUACAGAUACUGAGAGGCUGGACAACAGAGGAUUGAGCAUCA
# B8: chr1:17068045:17068226:-|3pUTR|ENSG00000117115|msi1|FALSE|unique (ssRNA)
# RNA: GGGAGUUCUACAGUCCGACGAUCCUCCUUCCACUGCCUUGACUUUCUUCCUUUUUAUUCCUGGUGCCAUCUGUCCAGGCAGCUAGACAAGAACUUGUUCGCCAGCAGCCAGAUUCAGGCCUUCCCAGGGGCAUAAUAAGUGACCAACAGAGGAUUGAGCAUCA
# B9: chr17:18209558:18209659:+|3pUTR|ENSG00000091542|msi1|FALSE|unique (ssRNA)
# RNA: GGGAGUUCUACAGUCCGACGAUCGGUAGCUUCUAUCCACUCAGAUCCUGGAAGGCAGCAAGGUUUUGUGGAUCUAGAUUCAUUAGGAAUGUCUUCUUGUCAGCCAGGCCAGGACCCGGGCUUGCCAAGAGCAGAGGCCCUCCCCAACAGAGGAUUGAGCAUCA
# B10: chr2:1633339:1633490:-|3pUTR|ENSG00000130508|msi1|total|mutant (ssRNA)
# RNA: GGGAGUUCUACAGUCCGACGAUCUUCAUAAGCCACAUUCCGAAACAGGUUUGCUUUCAGCUGUCACUUGCACACAUACUGCCCCGUUGUGAACCAAAUGUGAAAAAACCUCCUUCAUCCCAUUGUGUAUCUGAUACCUGCCGACAACAGAGGAUUGAGCAUCA
# B11: ENSG00000147536:stop:overlap|stop_codon|ENSG00000147536|stop_codon|NA|stop_codon (ssRNA)
# RNA: GGGAGUUCUACAGUCCGACGAUCUCCGCUACGUCCUCAGCAGCUACUUGCGGUGUCGCCUCAUGAAGUUCCCAAACCAGAUCUAGAUUCUUACGUGUUUCUGAGAGUGAGAGAACGACAAGAAAACAUACUGGUAGAACCAGACAACAGAGGAUUGAGCAUCA
# B12: chr19:14119889:14120036:-|3pUTR|ENSG00000105011|msi1|FALSE|unique (ssRNA)
# RNA: GGGAGUUCUACAGUCCGACGAUCAGCAGACCCACUCCAGCUUUCUGGUGUCACAGGCGGGAAUGUUAGUUAGUAGGUAGACUUAGAUCCCAUUUCUGUCCUGCUCCCAGGAAGAUUCUUAGGUCCUCUUCAAUCCAGCAGCCCCAACAGAGGAUUGAGCAUCA
# B13: ENSG00000113300:stop:overlap|stop_codon|ENSG00000113300|stop_codon|NA|stop_codon (ssRNA)
# RNA: GGGAGUUCUACAGUCCGACGAUCUGGAGCUCUUACUGCCUUUCCUGCCCCAAGUCAACGGCAUCCACCUUCCUGGCAGGAGGUAGUCAAGCACCUUCAGAGGACAGCCUUGAUUCACUUGUAAACUUGUGAAAAUCUGAACAUCAACAGAGGAUUGAGCAUCA
# B14: chr20:50583650:50583751:+|3pUTR|ENSG00000196396|msi1|FALSE|unique (ssRNA)
# RNA: GGGAGUUCUACAGUCCGACGAUCUUCCUAAGCCUGUUGCUGAAGUCAUUGUCGCUCAGCAAUAGGGUGCAGUUUUCCAGGAAUAGGCAUUUGCCUAAUUCCUGGCAUGACACUCUAGUGACUUCCUGGUGAGGCCCAGCCUGUCAACAGAGGAUUGAGCAUCA
# B15: chr8:17644361:17644462:-|3pUTR|ENSG00000129422|msi1|FALSE|bound_elsewhere (ssRNA)
# RNA: GGGAGUUCUACAGUCCGACGAUCCAACAUUGUGAUGUCAGUAUUUACUAAUCUACAUUCAGUGGCUGUACAAAUAACAGCUGUAGUAAGAAGAGAUUCAGGAUGCUAGAGGUGAAUAUUUGGGUCAUUUACAUGUACACUACACAACAGAGGAUUGAGCAUCA
# B16: chr15:44665791:44665971:-|CDS|ENSG00000229474|control|control|control (ssRNA)
# RNA: GGGAGUUCUACAGUCCGACGAUCGAUCUGUUUGUUCUGGAAUACGUGUAUGUGGGAAGUUGAAUCAUCAGACACUAGCUACAUAGACUAUGUUUACAGGGAUCCAGAGAGUCUGAAGACAUUUCUUAUGCCUUUAUAUAUUGGCAACAGAGGAUUGAGCAUCA
# B17: chr4:75800632:75800752:+|CDS|ENSG00000138768|unk|total|mutant (ssRNA)
# RNA: GGGAGUUCUACAGUCCGACGAUCAAACAACUGAUUGAGAAGAGGAUUGGCAAAGAGAAUUUCACCGAGAAACCCGGAUUUAUCCGCAAACAUGAGUUGUAUUCCAGAGCAUCUCAGAAACCCCAGCCAAACUUUCCCAGUCCACAACAGAGGAUUGAGCAUCA
# B18: chr3:45095346:45095568:-|CDS|ENSG00000163814|control|control|control (ssRNA)
# RNA: GGGAGUUCUACAGUCCGACGAUCAAACAGAGCCGCAAGUUUGUCCCUGGCUGUUUCGUGUGUCUAGAAUCUCGGACCUGCAGUAGCAACCUCACCCUGACAUCUGGCUCCAAACACAAAAUCUCCUUCCUUUGUGAUGAUCUGCAACAGAGGAUUGAGCAUCA
# B19: chr1:17407970:17408071:-|3pUTR|ENSG00000179051|msi1|total|mutant (ssRNA)
# RNA: GGGAGUUCUACAGUCCGACGAUCGGGUACCGUUCUGCUGACCCAGCUCCCUUCCGUCACGUUUGCUUGGCUCUGGUACCAAACCGUUGGGAUUACCGAAGAGUCCCCUUCCUUGCGUGUCAGCACGGAUGCUGUGACUGCCACCAACAGAGGAUUGAGCAUCA
# B20: chr9:19276226:19276327:+|CDS|ENSG00000137145|unk|total|mutant (ssRNA)
# RNA: GGGAGUUCUACAGUCCGACGAUCCUUUGUCGCCGCUGGUCUCACUGACACAUCUACUCUUUUGGAUCAAGAAAUAAAUCGUUCCGAUACUAAGUCAACUGGACCUAAAGCUCCAAUUACAGACAUUGCCAUUAUUAUCAAAUCCAACAGAGGAUUGAGCAUCA
# Target: MSI1 full-length (mouse, UniProt Q61474 1-362)
# Sequence (Q61474 whole entry): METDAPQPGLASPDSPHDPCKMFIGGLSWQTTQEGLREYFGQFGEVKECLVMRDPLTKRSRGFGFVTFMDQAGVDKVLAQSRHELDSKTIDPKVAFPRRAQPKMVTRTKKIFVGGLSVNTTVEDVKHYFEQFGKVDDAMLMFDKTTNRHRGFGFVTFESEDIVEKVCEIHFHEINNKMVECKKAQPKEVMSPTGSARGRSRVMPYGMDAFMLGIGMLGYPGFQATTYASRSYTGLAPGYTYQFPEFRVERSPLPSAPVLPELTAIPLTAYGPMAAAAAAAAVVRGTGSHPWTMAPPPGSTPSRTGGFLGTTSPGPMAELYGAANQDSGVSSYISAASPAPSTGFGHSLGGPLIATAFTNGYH
# Experiment: nsRBNS (natural sequence RNA bind-n-seq); RBNS binding buffer (assumed for nsRBNS): 25 mM Tris pH 7.5, 150 mM KCl, 3 mM MgCl2, 0.01% Triton X-100, 500 ug/ml BSA, 20 U/ml SUPERase-In, 4 C; UNK is unkempt and MSI1 is Musashi-1; names of the RNAs are library labels; protein concentration not given here; high values mean tight binding
row,Binder,binding signal
1,B1,42.6 enrichment R
2,B2,2.8 enrichment R
3,B3,1.52 enrichment R
4,B4,0.357 enrichment R
5,B5,0.641 enrichment R
6,B6,0.684 enrichment R
7,B7,0.605 enrichment R
8,B8,0.526 enrichment R
9,B9,1.93 enrichment R
10,B10,0.388 enrichment R
11,B11,26.3 enrichment R
12,B12,38.2 enrichment R
13,B13,38.7 enrichment R
14,B14,0.237 enrichment R
15,B15,0.442 enrichment R
16,B16,0.282 enrichment R
17,B17,0.541 enrichment R
18,B18,0.476 enrichment R
19,B19,0.479 enrichment R
20,B20,0.315 enrichment R

# Reference: PMC12136788
